Assay results as given in PubChem BioAssay (NCI).
About 83,000 compounds went through this panel and 20% of them were active in at least one assay; those are over-represented in the sample as a whole.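 For each line, cells grew in 96-well plates with the test compound present at a single concentration for 48 hours.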 A number with no mark means an inactive call. Active and inactive are the calls of the source.

Test system: HOP-92 NSCLC
Assay: NCI-60 one-dose screen, 48 h (100 = growth as untreated, 0 = no growth, -100 = all killed)
Details: 10 µM unless noted
Protocol: Growth inhibition of the HOP-92 human Non-Small Cell Lung tumor cell line is measured as a screen for anti-cancer activity. Cells are grown in 96 well plates and exposed to the test compound for 48 hours. Compounds are tested at a single concentration, which is 10^-5 M for most compounds. The reported endpoint is percent growth (GI% or GIPRCNT), where numbers from 0 - 100% represent growth inhibition, and numbers from -100% - 0 represent cell death. For example, a value of 40 represents 60% growth inhibition. A value of 0 means no net growth occurred over the course of the experiment. A value of -40 indicates 40% of cells at the beginning of the experiment died by the end of the experiment. A value of -100 means all cells are dead at the end of the experiment.
NCI-60 Human Tumor Cell Lines Screen was performed using the standard one-dose NCI protocol, which is described in more detail at https://dtp.cancer.gov/discovery_development/nci-60/default.htm.
Compounds with GIPRCNT values below 10 were considered active. Activity score was based on GIPRCNT using the following formula: […]
Score is 0 for GIPRCNT values of 100 or above, 50 for GIPRCNT values of 0, and 100 for GIPRCNT values of -100.

Q: How did the growth turn out when `Nc1n[nH]c2cccc(C#Cc3cccc(NC(=O)c4cc(N5CCOCC5)cc(C(F)(F)F)c4)c3)c12` was run?
A: 34.1%

Q: With `O=C1CCc2ccccc2N1` as the compound, how does the growth read?
A: 101%

Q: How did the growth turn out when `Fc1ccc(N/N=C/c2ccc(-n3cccn3)cc2)cc1` was run?
A: 105%

Q: With `CN(C)c1ccc(-c2ccc3[nH]c(=O)nc(-c4ccc(F)cc4)c3c2)cn1` as the compound, how does the growth read?
A: 56.1%

Q: For `COc1ccc2c(c1)Oc1nc(N)c(C#N)c(N)c1C2Sc1ccc(O)cc1` (stereo not given), which growth is on record?
A: 92.4%

Q: For `[2H]c1cc2c(c([2H])c1F)/C(=C/c1[nH]c(C)c(C(=O)NCCN(CC)CC)c1C)C(=O)N2`, which growth is on record?
A: 26.6%

Q: With `COc1ccc2nc(-c3ccc(OC)c(OC)c3)cc(-c3nnc(SCC(=O)Nc4ccc(C(C)=O)cc4)o3)c2c1` as the compound, how does the growth read?
A: 116%

Q: With `COc1ccc(-c2cn(-c3ccc(Cl)cc3)c(=S)[nH]2)cc1OC` as the compound, how does the growth read?
A: 81.8%

Q: `C#C[C@@]1(O)[C@@H](CO)O[C@@H](n2cc(-c3ccco3)c3c(N)ncnc32)[C@@H]1O` was tested. Which growth did it give?
A: 30%

Q: `CCO/C=N/S(=O)(=O)c1cc2c(cc1Cl)NC=NS2(=O)=O` was tested. Which growth did it give?
A: 92.2%

Q: Which growth does the source give for `COc1cccc(C(=O)OCCn2nc3c4c(cccc42)C(=O)c2ccccc2-3)c1O` here?
A: 62.1%

Q: For `NS(=O)(=O)c1ccc(-n2nc(-c3ccccc3)ccc2=O)cc1`, which growth is on record?
A: 97.1%

Q: For `O=C(Nc1nccs1)c1noc2ccccc12`, which growth is on record?
A: 76.2%

Q: How did the growth turn out when `Cn1c2c(c3ccc(-c4ccn[nH]4)cc3c1=O)C(=O)c1ccccc1-2` was run?
A: 79.3%

Q: For `N#C/C(=C/c1ccc(O)c([N+](=O)[O-])c1)c1nc(-c2ccc([N+](=O)[O-])cc2)cs1`, which growth is on record?
A: -8.22% (active)

Q: How did the growth turn out when `CC1=C(CCCOC(=O)NCCCl)C2=C(C)C3(CC3)[C@@](C)(O)C(=O)C2=C1` was run?
A: 8.91% (active)

Q: How did the growth turn out when `Nc1ccc(C2=NN(C(=O)c3cc(-c4ccc(Cl)cc4)nc4ccccc34)C(c3ccc(Cl)cc3)C2)cc1` (stereo not given) was run?
A: 60.3%

Q: How did the growth turn out when `O=C(O)C(C(=O)O)c1cccc2ccccc12` was run?
A: 94.5%

Q: How did the growth turn out when `NC(=O)CN1C(=O)c2ccccc2C1=O` was run?
A: 96.7%

Q: `N#CC1(C#N)C2=C(CCCC2)NC(c2c(F)cccc2Cl)C1(C#N)C#N` (stereo not given) was tested. Which growth did it give?
A: 42.9%

Q: Which growth does the source give for `Cc1[nH]c2ncnc(Oc3ccc(NC(=O)Nc4ccc(Cl)c(C(F)(F)F)c4)cc3)c2c1C` here?
A: 91.9%

Q: How did the growth turn out when `O=C(NCc1ccccc1)c1ccc2c(c1)NC(=O)[C@@H]1CCCN21` was run?
A: 102%

Q: How did the growth turn out when `O=C1CCC23OC(c4ccccc4N12)C(O)C(O)C3O` (stereo not given) was run?
A: 113%

Q: With `Nc1c(C(=O)Nc2ccccn2)sc2nc3c(cc12)CCCC3` as the compound, how does the growth read?
A: 60.2%

Q: How did the growth turn out when `[2H]c1nc(Nc2ncc3cc(C(=O)N(C)C)n(C4CCCC4)c3n2)c([2H])c([2H])c1N1C([2H])([2H])C([2H])([2H])NC([2H])([2H])C1([2H])[2H]` was run?
A: 65.8%

Q: With `COCCOCCOCc1n(Cc2ccc3ccccc3c2)c2ccccc2[n+]1Cc1ccc2ccccc2c1` as the compound, how does the growth read?
A: -32.1% (active)

Q: For `CCCCCCC/C=C/[C@H]1O[C@]23C(=O)C[C@@]4(C[C@@H](OC5OC(CO)C(O)C(O)C5O)C[C@@H]4[C@H]2C=C1C)OC3=O` (stereo not given in full), which growth is on record?
A: 59%

Q: How did the growth turn out when `COc1ccc([C@H]2[C@@H](F)C(=O)N2c2cc(OC)c(OC)c(OC)c2)cc1F` was run?
A: 32.3%

Q: With `CC(=O)[C@@H]1CC[C@]2(C(=O)O)CC[C@]3(C)[C@H](CC[C@@H]4[C@@]5(C)Cc6c([nH]c7ccccc67)C(C)(C)[C@@H]5CC[C@]43C)[C@@H]12` as the compound, how does the growth read?
A: 80%

Q: For `Cc1ccccc1NC(=O)c1sc2nc(C)c(C(C)O)cc2c1N` (stereo not given), which growth is on record?
A: 47.3%

Q: `CC1CCN(CCCCCOc2ccc3oc4ccccc4c(=O)c3c2)CC1` was tested. Which growth did it give?
A: 83.7%

Q: For `O=CN1N=C(c2ccc3c(c2)OCO3)CC1c1cccc(Nc2ccnc3cc(C(F)(F)F)ccc23)c1` (stereo not given), which growth is on record?
A: 73%

Q: Which growth does the source give for `CCCCc1nc(Cl)c(C2CC(c3ccc(Cl)cc3)=NN2c2cc(Cl)cc(Cl)c2)[nH]1` (stereo not given) here?
A: 94%

Q: With `O=C1C(=O)c2c(nc3ccc(Br)cn23)-c2ccccc21` as the compound, how does the growth read?
A: -75.3% (active)

Q: For `C[C@H](Oc1cc(-c2cnn(C3CCNCC3)c2)cnc1N)c1c(Cl)ccc(F)c1Cl`, which growth is on record?
A: 41.1%

Q: How did the growth turn out when `O=CN1N=C(c2ccc(Cl)cc2)CC1c1cccc(Nc2ccnc3cc(C(F)(F)F)ccc23)c1` (stereo not given) was run?
A: 66.3%

Q: For `NC(N)=NC(N)=Nc1cc2ccccc2c2ccccc12`, which growth is on record?
A: -3.37% (active)

Q: For `Nc1cc(N)nc(SCC(=O)O)n1`, which growth is on record?
A: 97.3%

Q: With `CN(C)[C@@H]1C(=O)C(C(N)=O)=C(O)[C@@]2(O)C(=O)C3=C(O)c4c(O)cc(CN5CCc6ccccc6C5)c(Cl)c4C[C@H]3C[C@@H]12` as the compound, how does the growth read?
A: -82.8% (active)

Q: `COc1ccc(C(C)c2cc(OC)c(OC)c(OC)c2)cc1` (stereo not given) was tested. Which growth did it give?
A: 49%
